This is an account of results in PubChem BioAssay AID1508600 (Functional Genomics Laboratory (NCATS/FGL), 2020).

Hit rate of the full screen: of about 53,000 sequences, about 3,700 (7%) were called active.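 The calls were made as follows: active = gene knockdowns whose robust z-score for IL-1 alpha signal is at least 2 or at most -2, so actives lie on both sides; inactive = the rest.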 Shown is part of a subset that was picked to be rich in actives.

This test in a line: Components of the Cytosolic LPS Sensing Pathway: Gene Identification via Genome-wide siRNA Screen.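 Also: robust z of the log signal after scaling to non-targeting control siRNA wells of the plate.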 Particulars: RAW264.7 macrophages, IL-1a HTRF, actives lie on both sides, screened at 100 nM (by protocol), cells primed 5 h with Pam3CSK4 first. In outline:
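Three distinct siRNAs per gene were tested singly at 100 nM in RAW264.7 macrophages. Following Pam3CSK4 priming and 24 hour LipidA transfection, IL-1a secretion was read by HTRF.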
As to CCAAACACUAUGUGACAAGTT against Trim8, the z-score is -0.626 (inactive). For CCAAUUGUGAGAAGAGUGUTT against Cog7 the value was -0.46 (inactive); for GGGUCAGAUGGUACCAAGATT against Adamts18, 0.0174 (inactive).

CCUCCUUACAAGUUGAAGCTT against Tmem59l: the z-score is -0.142 (inactive).

For the sequence GGGAUUACCAAAAAGGCAUTT against Senp7, the z-score is 0.128 (inactive). For GCACCUGAUUAAGUUGCAUTT against Med15 the value was -2.11 (active).

Consider GCGAGGAAAGAGCACUGUATT against Fam107a, for which the z-score was -0.103 (inactive). As for GGGUGAUAAGCAGUUAUACTT against Wdr75, the z-score is 1.33 (inactive).

As to GUGAAGAAAGUCAUCAAGATT against Olfr1506, the z-score is -0.182 (inactive). In the case of GGAUGAGGAGGAAAAGCUGTT against Nop2 it was -1.86 (inactive). On to GGAGACUGGAGAGCAAAAUTT against Krt18, for which the z-score is -1.44 (inactive). On to “GGCUGUUUCUGUCAUGGUUTT against Nup133”, for which the z-score was 0.383 (inactive).

In the case of CCAAAGCUAAAACGGGUGGTT against Tppp3, the z-score was 0.597 (inactive). For the sequence GAGAGCGGAGAGAUCAAAGTT against Iltifb, the z-score was 0.108 (inactive).

Take GGAAGACAUACUGUUGAAATT against Mettl23: the z-score was -0.147 (inactive). For GCUCCGGAAAGUAAGCAGATT against Tnfrsf26 the value was 0.259 (inactive). CCGACGGAUAGCUUGGAUGTT against Fgb: the z-score was -0.214 (inactive). With GGAGCAGGACGAGAAUCAATT against Cdkn1c, the z-score is 3.62 (active). As to GGAAACUGAAAAACAGAGUTT against Xbp1, the z-score was -0.957 (inactive). With CGGACUUGAGAGCAGAACCTT against Oit1, the z-score is 2.02 (active). On to GGCUCUGAAUUAACUCCAGTT against Srpk3, for which the z-score was -0.654 (inactive). In the case of CCCUCAAAGUCAUUUCAAATT against Cfap43 it was -1.61 (inactive); in that of GCAUGCAAAUCUCCUCUAATT against Sema3b, -0.116 (inactive).

On to CGAGAGAAGCCCAUCAUCATT against Nrg4, for which the z-score was 1 (inactive).

As for GGUUACCUAGAAGUGGACUTT against Igsf6, the z-score was 0.201 (inactive). In the case of GCCUCUCAACUUAAUAACATT against Zup1, the z-score is -0.697 (inactive).

With “CCCUGCUAUCAGCAUCACATT against Hacd3”, the z-score is -3.09 (active). Regarding CCGUGUGACAUUUGAGUAUTT against Crhbp, the z-score is 1.42 (inactive). As to GCACAAAUGGGAAUACGACTT against Klhl36, the z-score is -0.94 (inactive). As to “GCAUAAUAGCGCAAGCUACTT against Ifi47”, the z-score is 0.0047 (inactive). For GGAUCGUAGAACACCCUUCTT against Robo2, the z-score was -0.00164 (inactive). Turning to GCAUGAAGAGGCAAAGGCUTT against Igfbp1, the z-score was -0.555 (inactive). For CCUUAUGAGUCUUACGACUTT against Zfp326, the z-score is 1.15 (inactive). For the sequence GGUAGUAGUAAGCCAUAAATT against Exoc8, the z-score is 0.736 (inactive).

Regarding CCCAUAGCUAAUGAACCAATT against Sntg2, the z-score is -0.604 (inactive). GGCUAACUUUAGUGAGGUATT against 3110070M22Rik: the z-score is 0.233 (inactive). Regarding GGUUCUCAUACAUAAACAATT against Mri1, the z-score was -2.87 (active). On to GGACGAGCUGUAUUUGAAUTT against Gsk3a, for which the z-score is -0.663 (inactive).

For the sequence GGAAAUUGCACCUUUAAAGTT against Rnf130, the z-score was 0.335 (inactive).

As to “GGAUUGUCCUUGAUGGCUGTT against Plek2”, the z-score was -0.116 (inactive). For GCUAUUUUCGUCACUUUCUTT against Tssk1, the z-score was 0.494 (inactive). Consider GCCUGUCCUGUGAUGACAUTT against Olfr406, for which the z-score is -1.96 (inactive).

As for CCAGAUGCUAUGCUAGGGATT against Clec4a1, the z-score is -0.0541 (inactive).

As to GGUGCUACCUCUAGAUAUUTT against Utp3, the z-score is 1.96 (inactive). Take GGAUUUGAUUCCGCCAACGTT against Pon2: the z-score was -2.03 (active). Take GGACUCAAGACACCAGUUGTT against Rufy3: the z-score is -0.318 (inactive).

Take “GGACUACGUAUUUUCCCUGTT against Cyc1”: the z-score is -0.39 (inactive). Regarding GGAAGAUGCACAUCUGGACTT against Enoph1, the z-score was -0.55 (inactive). For CCCAGCACAUGCUAUCUCUTT against Zbtb21, the z-score was -2.6 (active). Regarding GGACAAGAACUUAGUGAUGTT against Emc9, the z-score is 0.522 (inactive). For the sequence GGCUGUAUCCUGACAGCAATT against Olfr231, the z-score was 0.213 (inactive). Consider GGGAAGAACUGUGAUUAUUTT against Hspd1, for which the z-score is 0.625 (inactive).

As for GCUUAUCGAAUUCUUCUCCTT against Cnpy2, the z-score is 0.417 (inactive). Consider GGGCCAAUAAAGCAACUGCTT against Laptm5, for which the z-score is 0.704 (inactive). Consider CGAGAAUAUGUGAGAGCUUTT against Dcaf13, for which the z-score is -0.793 (inactive). Consider CCAAGAAAGACAGUAACUATT against 4930432K21Rik, for which the z-score is -0.986 (inactive). Take GCUACAGCUUCAAUUAAAUTT against Birc6: the z-score is 0.135 (inactive). For GGAACUUGAACUAAAAAUGTT against Eaf1 the value was 2.5 (active); for GGAGUGAUAGUCAUCAAUGTT against Olfr357, -0.464 (inactive).

Regarding GGUUGUUACCUUACUGUACTT against Olfr532, the z-score is 0.952 (inactive). For GGCAUCUGAGCUGAGGAUUTT against Gem the value was -0.295 (inactive); for CCAAAGAGCGCAUGGCUCATT against Epn2, -0.782 (inactive); for GGAUUAGAGAAAUAGGGCUTT against Apol10a, -2.09 (active). In the case of GGAUUUUCACCAACAGCCUTT against Gh, the z-score is 0.046 (inactive). On to CCAUGAGUUCAGAUGAUGATT against Ints10, for which the z-score is -1.11 (inactive). In the case of GGAAGGAGCUUCGAAAAAATT against Pex16, the z-score was 0.129 (inactive).

As for GCCAAAUACUUUUUUACCCTT against Slc38a2, the z-score was 0.682 (inactive). For the sequence CGCAGCAGUUGUGGUCAAUTT against Nnat, the z-score is -1.23 (inactive). Consider GGCUAUUUUGCUGUACCUCTT against Gbgt1, for which the z-score is 0.589 (inactive). With GGACAGUUUAAGGACAACATT against Morn2, the z-score is 0.18 (inactive).

Consider GGAAGGUUGUAAGUUUAAATT against Krtap14, for which the z-score is 2.12 (active).

Turning to CCUUUACACCACUCUAUUUTT against Adgb, the z-score is -0.795 (inactive). As for GGGAAUUGCCUCAGCUAAGTT against Men1, the z-score is 2.95 (active). For the sequence CCCUCGUUGAAUUAAACUUTT against Zfp385b, the z-score is 0.88 (inactive). On to GGUUCUCAUCAUUUCAACUTT against Sh3bgrl, for which the z-score was -1.61 (inactive). With GUAAGCAGCAACAGAGGCUTT against Cd70, the z-score is -0.558 (inactive).

Regarding GGGAACAGGAGAAAACGGATT against Bnipl, the z-score is 1.2 (inactive). In the case of GGUGAAAUUGCUCAGAUAATT against Narf it was 0.387 (inactive); in that of GCGGCUAGGAUUUCUGGGATT against Mindy3, 2.34 (active); in that of GCUCCUAGGAACUUGGUUATT against Pacsin2, 0.687 (inactive). In the case of GGACUUCACAUUCUUGAGATT against A130010J15Rik, the z-score is -0.232 (inactive).

Turning to GGUAUUGCUUUCACAUUAUTT against Efr3a, the z-score is 0.434 (inactive). For CCAUAGUAUUGAUGUCUGCTT against Nat8f2, the z-score was 0.363 (inactive). As to GGGCCAAGGAACCUAUUUGTT against Ltbr, the z-score is 0.58 (inactive).

“GGAAGAUGAAAGUUCCAUATT against Ankar”: the z-score is 1.17 (inactive). For the sequence CCCUCAGAUUCAAAAAGUGTT against Krt1, the z-score was 0.233 (inactive). For the sequence GGGUGAACUCGGACAUUGATT against Spata19, the z-score was -0.754 (inactive). For GGAGGUAACAACAACAGAATT against BC028528, the z-score is 0.7 (inactive). As to GCAACAAGAGGGCAGAAUGTT against Olfr518, the z-score is -2.22 (active). As for GCCCAAGCAGUUCAUUCAUTT against Epc2, the z-score was 0.665 (inactive). For GGACAUUAACGAGCUGAACTT against Ube2m, the z-score was 0.67 (inactive).

On to GGUGGACAAGUUCAAAGCCTT against Atg4d, for which the z-score is -1.56 (inactive). CGUAUUGCCUUAGUGUAUGTT against Olfr433: the z-score was -2.7 (active). For the sequence GGAAAAUUGAUAGCAAGCUTT against Fbxw15, the z-score was 1.9 (inactive). In the case of CCUAUAAAUGUCCUUAGUCTT against Ccdc115, the z-score is 0.127 (inactive). Consider GCUGUGAAUUCCAAAUGCGTT against Myh4, for which the z-score was 3.33 (active). Take GGUACAUUUUAUACUGGAGTT against Zfp277: the z-score was 0.163 (inactive). In the case of GGACAAACAGCUUCAAGAUTT against Psmd2 it was -2.26 (active); in that of GGGUUAAGCGCAAGUGUAATT against Degs2, 0.331 (inactive). Take GGACCUGUUUGAGCAGAGGTT against Eps8l2: the z-score was 0.539 (inactive). GGAUUAUGGGAAUUAACUATT against Mpdz: the z-score was 1.06 (inactive). GGCACUUCUUUCCAAGACGTT against Gbp7: the z-score is -0.373 (inactive). Turning to GGGACAAGAUCUGAACUUCTT against Rgl3, the z-score is -0.36 (inactive). For the sequence GGAUUGUCAGAGAAAGAGATT against Syt3, the z-score is -0.751 (inactive). On to GGAAGAGGAGGAAAACUUGTT against Fam135b, for which the z-score is -0.653 (inactive). For the sequence GCUGCAAUAGUCACUGGAGTT against H2-K1, the z-score was 0.115 (inactive). For the sequence GGAGAAAGAGAAAAUCGCUTT against Csnk1g2, the z-score was -0.736 (inactive).
